HT1080 IDH1KD tx = kills HT-1080 cells with IDH1 knockdown. Potency, µM (highest dose often 46.1 µM), for inactives: at the highest dose activity, negative = toxicity, actives largely listed as cytotoxic. actives 2% (n = 360,000). HT-1080 IDH1 knockdown viability, ATP luminescence, 48 h;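 further: potency means the concentration at half of the fitted maximal effect; 0% = DMSO wells and -100% = cell-free medium wells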
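HT-1080-IDH1KD cells (IDH1 knocked down), 750/well in RPMI with 5% FBS, treated with compound 48 h at 37 degrees C. Viability by CellTiter-Glo luminescence, normalised to DMSO and no-cell wells; concentration-response curves classed.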
HT1080NT lethal = kills 2HG-producing HT-1080-NT fibrosarcoma cells. HT-1080-NT fibrosarcoma viability, CellTiter-Glo ATP luminescence, 48 h. Potency, µM (series often up to 46.1 µM), for the others: at the top dose activity, negative = less viability, usual class: cytotoxic. actives 1.6% (n = 360,000). AID 686970;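 further: NT is the 2HG producing partner of a matched IDH1 knockdown line; potency means the concentration at half of the fitted maximal effect; 0% = DMSO-treated cells and -100% = media-only wells without cells; nearly all actives have a fitted effect of over 55% in size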
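HT-1080-NT fibrosarcoma cells (2HG-overproducing), 750 cells/well in RPMI with 5% FBS, dosed after 2 h and incubated 48 h at 37C. CellTiter-Glo luminescence normalized to DMSO and no-cell wells; concentration-response curves fitted and classed.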
uPA generation = cell surface uPA generation inhibition; Potency, µM (highest dose often 38.3 µM), inactives show at the highest dose activity change, negative = inhibition, actives largely listed as inhibitors; actives 0.31% (n = 330,000); cell surface uPA generation assay, qHTS; AID 540303; active means well fitted inhibition curve with a large enough effect; inconclusive means small, poorly fitted or top-dose-only effect; inactive means no such curve, though single readings can be large or run the other way; tested in mouse RAW 264.7 cells; further: potency means the concentration at half of the fitted maximal effect; nearly all actives have a fitted effect of over 55% in size
IL-1B inflam inh = inflammasome signaling inhibition, IL-1 beta readout; THP-1 LPS/ATP IL-1B secretion, AlphaLISA, 16 h; hits give low values; actives 4.7% (n = 360,000); activity change, % at 57.5 µM; in the data active means activity change below about -50%; inconclusive means mostly about -30% to -49%
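THP-1 cells pretreated 1 hr with compounds (up to 57.5 uM final), then stimulated with LPS (250 ng/mL final) plus ATP (1.25 mM final); secreted IL-1B measured by AlphaLISA after 16 hr, decreased signal indicating inhibition.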
DT40 TDP1 no CPT = qHTS for Inhibitors of human tyrosyl-DNA phosphodiesterase 1 (TDP1): qHTS in cells in absence of CPT; actives 15% (n = 420,000); DT40 Tdp1-/- hTDP1 cells, no CPT, ATP luminescence, 48 h; Potency, µM (top dose mostly 46.2 µM), without a hit: at the highest dose activity change, negative = growth inhibition, hits mostly inhibitors; AID 686978, 2013; further: potency means the concentration at half of the fitted maximal effect; nearly all actives have a fitted effect of over 55% in size
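Luminescent ATP content (CellTiter-Glo) served as the growth readout. Knockout chicken DT40 cells expressing human TDP1 were exposed to compounds without camptothecin for a minimum 48 hr at 37 °C.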
DT40 TDP1 CPT = growth inhibition of DT40 Tdp1-/-;hTDP1 cells with camptothecin (screen for TDP1 inhibitors); actives 12% (n = 420,000); Potency, µM (doses to about 46.2 µM), without a hit: at the highest dose activity change, negative = growth inhibition, usual class: inhibitors; chicken DT40 Tdp1-/-;hTDP1 cells + 20 nM CPT, ATP luminescence, 48 h; further: potency means the concentration at half of the fitted maximal effect; nearly all actives have a fitted effect of over 55% in size
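Cell growth measured by CellTiter-Glo luminescence after a minimum 48 h, 37 C compound exposure with 20 nM CPT in Tdp1-knockout DT40 cells stably expressing hTDP1, seeded 400/well; qHTS titration format.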
Active calls of the source: *; i = inactive; u = inconclusive; x = not tested or not shown; ! = a repeat was not active; [ ] = another dose, or the depositor's remark. Shown are actives, neighbours in structure and some others; about 19% of the full set was active somewhere. Unless noted, the call rests on the fitted dose curve; in most records, active means well fitted curve in the direction sought with a large enough effect; inconclusive means small, poorly fitted or top-dose-only effect, or another doubt; inactive means no such curve, though single readings can be large; an effect the other way counts as inactive or inconclusive. Unless noted, on the % scale 0 is the no-effect control and ±100 the full control effect.

SMILES	HT1080 IDH1KD tx	HT1080NT lethal	uPA generation	IL-1B inflam inh	DT40 TDP1 no CPT	DT40 TDP1 CPT
COc1ccc(CCNC(=O)CSCc2ccc([N+](=O)[O-])cc2)cc1OC	-1.2%	0.8%	1.7%	-13.6	25.9µM*	25.9µM*
O=C(CN1C(=O)NC2(CCCCCC2)C1=O)NCc1ccccc1Cl	5.5%	3.1%[9.24 µM]	-6.0%	-4.1	-4.7%	-28.6%
COc1ccc2[nH]c3c(N4CC(C)OC(C)C4)ncnc3c2c1 (stereo not given)	-2.1%	-15.0%	-3.8%	-17.2	14.6µM*	u
CCSc1nnc(-c2cccc(S(=O)(=O)N(CC)CC)c2)n1Cc1ccccc1	-16.1%	u	x	-25.9	17.8µM*	11.2µM*
COc1ccc(CCNC(=O)c2ccc(-c3ccc([N+](=O)[O-])cc3Cl)o2)cc1OC	-28.7%	-21.9%	-5.3%	u	8.2µM*	7.31µM*
Fc1cccc(Nc2nc3ccccc3n3nnnc23)c1	-1.6%	-3.8%	-12.0%	45.5	u	u
COc1ccc2cc3cc(C(=O)N4CCCCC4C)oc3nc2c1 (stereo not given)	-0.2%	-1.6%	u	u	u	16.4µM*
O=C(O)c1ccc2c3c(ncnc13)-c1ccccc1C2=O	u	u	-3.0%	28.5	23.1µM*	23.1µM*
O=C(NC(=S)Nc1ccccc1Br)c1ccc2c(c1)OCO2	2.2%	6.5%	8.4%	11.7	3.1%	18.7%
Cc1noc(C)c1-c1ccc(C(=O)NCc2cccnc2)c2occc12	-17.9%	-8.0%	x	79.4	18.4µM*	13µM*
CC(C)C(=O)NC(c1cccc([N+](=O)[O-])c1)c1ccc2cccnc2c1O (stereo not given)	u	-25.6%	3.0%	84.3	4.61µM*	4.61µM*
CCc1nn(-c2ccccc2)c2nc(-c3ccccc3OC)c3cc(OC)c(OC)cc3c12	x	x	x	x	16.4µM*	18.4µM*
O=C(CN1C(=O)NC2(CCCc3ccccc32)C1=O)NCC(F)(F)F (stereo not given)	-1.1%	2.3%	4.1%	-1.8	-9.0%	-8.3%
CN1CCN(C2=NC(=O)/C(=C/c3cn[nH]c3-c3ccccc3)S2)CC1	14.4%	22.9%	0.3%	u	u	u
COc1cccc(C2=NC(C)(C)NC(c3ccccc3O)C2)c1 (stereo not given)	-5.2%	-0.4%	-0.2%	u	18.4µM*	14.6µM*
O=C(NC1CCOc2ccccc21)c1ccc(Cl)nc1 (stereo not given)	-0.4%	-3.6%	-3.7%	20.2	6.1%	13.7%
CCOC(=O)c1cc(-c2ccccc2)n(CC(=O)Nc2ccc(OCC)cc2)c1C	10.0%	3.6%	-1.0%	-2.3	u	u
C[C@@H]1CN([C@@H](C)CO)S(=O)(=O)c2ccc(Br)cc2O[C@@H]1CN(C)C(=O)C1CC1	-1.7%	1.7%	x	-11.0	u	-3.2%
COc1cccc(CSc2nc3n(n2)C(c2cccs2)C(C(=O)Nc2ccccc2C)=C(C)N3)c1 (stereo not given)	x	x	x	x	13µM*	20.6µM*
O=C(Cn1cnc([N+](=O)[O-])c1)Nc1ccc(Cl)cc1Cl	-7.5%	-0.8%	x	u	0.2%	2.6%
O=C(N/C(=C/c1cn(-c2ccccc2)nc1-c1ccccc1)C(=O)N1CCOCC1)c1ccc(Cl)cc1Cl	3.8%	11.0%	-4.3%	-1.2	u	u
Cn1ncc(Cl)c1C(=O)NC(=S)Nc1sc2c(c1C#N)CCCCC2	2.3%	16.7%	1.1%	6.0	u	20.6µM*
CCc1cnc2c(c1SCCC(C)C)c(=O)n(C)c(=O)n2C	x	x	x	x	u	25.9µM*
CC(=O)c1sc(NC(=O)c2ccccc2)nc1-c1ccccc1	-0.8%	-3.2%	u	0.0	-21.9%	-17.2%
Cc1cc2nc(CCN(C(=S)NCC(C)C)C3CCCC3)[nH]c2cc1C	u	u	u	-65.8*	23.1µM*	u
SMILES	HT1080 IDH1KD tx	HT1080NT lethal	uPA generation	IL-1B inflam inh	DT40 TDP1 no CPT	DT40 TDP1 CPT
O=C(NCC1CCCO1)c1ccc(C(=O)NCC2CCCO2)cc1 (stereo not given)	11.2%	15.7%	4.0%	15.4	-11.5%	3.8%
O=[N+]([O-])c1cnc(Nc2ccc(Cl)cn2)c([N+](=O)[O-])c1	u	-26.8%	-5.3%	-55.0*	u	u
O=C(NCc1ccccc1)c1ccc(CNS(=O)(=O)c2ccc(Br)cc2)cc1	x	x	x	x	-8.8%	-23.2%
Cn1c(Oc2ccc(F)cc2F)c(C=O)c2ccccc21	11.7%	-11.4%	-11.5%	-87.9*	u	-12.2%
COc1ccc(CN(C2CCCC2)S(=O)(=O)c2ccc(-n3cnnn3)cc2)cc1OC	-3.0%	0.4%	-3.7%	-6.0	u	-21.0%
COc1ccc2nc(C)cc(N3CC(C)OC(C)C3)c2c1 (stereo not given)	6.0%	-3.2%	5.6%	24.0	-29.9%	u
CCOC(=O)c1cc(-c2ccccc2)n(-c2cccc(C(=O)N(CC)c3ccccc3)c2)c1C	x	x	x	x	18.4µM*	14.6µM*
COc1c2c(cc3ccc(=O)oc13)CCO2	2.0%	4.5%	22.8%	u	16.2%	6.7%
COCCCNC(=O)C(C)N1c2cccc3cccc(c23)S1(=O)=O (stereo not given)	-9.6%	-11.4%	2.7%	11.8	20.6µM*	20.6µM*
COc1ccc2cc3cc(C(=O)NCCCN4CCC(C)CC4)oc3nc2c1	-23.7%	-24.8%	u	-83.1*	2.59µM*	u
Cn1c(SCC(=O)Nc2ccc(F)cc2)nc2c([nH]c3ccccc32)c1=O	2.5%	-1.7%	5.7%	54.5	u	18.4µM*
C[C@H]1CN([C@@H](C)CO)C(=O)CCCn2cc(nn2)CO[C@@H]1CN(C)C(=O)Nc1ccc2c(c1)OCO2	-1.2%	-0.9%	x	-13.4	-21.0%	-16.2%
CNC(=O)C(=O)NCC(c1cccs1)S(=O)(=O)c1ccc(C)cc1 (stereo not given)	5.5%	-3.3%	0.2%	8.9	14.3%	-21.2%
CCC[C@H]1CN(Cc2cccnc2)C(=O)[C@@H]1CC(=O)Nc1ccc(Br)cc1	-15.4%	2.1%	x	-21.8	u	-29.7%
COc1cc(OC)c(NC(=O)C2CCN(S(=O)(=O)c3ccc4c(c3)CC(C)N4C(C)=O)CC2)cc1Cl (stereo not given)	-3.1%	-3.1%	5.2%	-1.4	u	20.6µM*
CC(C)NC(=NCc1ccc(Cl)cc1Cl)Nc1ccccc1	-23.8%	u	8.0%	x	5.17µM*	13µM*
CC1=NN(c2ccccc2)C(=O)/C1=C/C=C/C=C/N(C)C	u	-11.4%	-5.5%	19.5	u	u
CC(C(=O)Nc1ccc2c(c1)OCO2)N1CCC(N2CCCCC2)CC1 (stereo not given)	-7.5%	1.4%	-16.8%	-22.2	-0.1%	-13.5%
CCC(=O)Nc1ccccc1-c1nc2ccccc2n(CC(=O)c2ccc(Br)cc2)c1=O	x	x	x	x	-9.6%	4.1%

High-throughput results: PubChem BioAssay, National Center for Advancing Translational Sciences (NCATS)
